# Measurements from PubChem BioAssay (NCI).
# Where “and” joins values, the source holds several entries; their conditions need not be identical. Equal entries are not always repeated. This is part of a sample that, as a whole, favours compounds with a hit. Of some 83,000 tested, about 20% had one in any assay.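 Each cell line was grown in a 96-well plate and treated with one concentration of compound for 48 hours. Values below 10 were considered active.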 Calls of active or inactive are those of the source.
# Tests used:
# Test in all cases: NCI-60 one-dose screen, 48 h (100 = growth as untreated, 0 = no growth, -100 = all killed)
# [1] = system: T-47D breast
# [2] = system: BT-549 breast
# [3] = system: MDA-MB-435 melanoma
# [4] = system: SW-620 colon
# [5] = system: MCF7 breast; conditions: 10 µM unless noted
# [6] = system: HCT-116 colon; conditions: 10 µM unless noted
# [7] = system: HCC-2998 colon
# [8] = system: KM12 colon
smiles,measurement,setting,value
Oc1nc(NCCc2ccccc2)sc1/C=C1\C=Nc2ncccc21,growth,[1]; 10 µM unless noted,-1.34% (active) and 2.6% (active)
same,growth,[2]; 10 µM unless noted,5.29% (active) and -7.9% (active)
same,growth,[3]; 10 µM unless noted,18.5% (inactive) and 21% (inactive)
same,growth,[4]; 10 µM unless noted,7.8% (active) and 9.88% (active)
same,growth,[5],2% (active) and 4% (active)
same,growth,[6],5.84% (active) and 9.69% (active)
same,growth,[7]; 10 µM unless noted,66.2% (inactive) and 53.9% (inactive)
same,growth,[8]; 10 µM unless noted,9.25% (active) and 13.1% (inactive)
CN(C)CCCN1c2ccccc2Sc2ccc(Cl)cc21,growth,[1]; 10 µM unless noted,77% (inactive) and 105% (inactive) and 87.2% (inactive)
same,growth,[2]; 10 µM unless noted,84.6% (inactive) and 114% (inactive) and 96.2% (inactive)
same,growth,[3]; 10 µM unless noted,21.3% (inactive) and 129% (inactive) and 55.5% (inactive)
same,growth,[4]; 10 µM unless noted,86.3% (inactive) and 102% (inactive) and 83.8% (inactive)
same,growth,[5],37.8% (inactive) and 101% (inactive) and 66.6% (inactive)
same,growth,[6],28.1% (inactive) and 110% (inactive) and 59.2% (inactive)
same,growth,[7]; 10 µM unless noted,58.9% (inactive) and 107% (inactive) and 91.1% (inactive)
same,growth,[8]; 10 µM unless noted,87.7% (inactive) and 114% (inactive) and 100% (inactive)
O=C(O)c1sccc1O,growth,[1]; 10 µM,53.9% (inactive)
same,growth,[1]; 100 µM,18.2% (inactive)
same,growth,[2]; 10 µM,69.5% (inactive)
same,growth,[2]; 100 µM,11.6% (inactive)
same,growth,[3]; 10 µM,77.8% (inactive)
same,growth,[3]; 100 µM,0.533% (active)
same,growth,[4]; 10 µM,93.3% (inactive)
same,growth,[4]; 100 µM,24% (inactive)
same,growth,[5],15.4% [100 µM] (inactive)
same,growth,[6],15.5% [100 µM] (inactive)
same,growth,[7]; 10 µM,109% (inactive)
same,growth,[7]; 100 µM,38.5% (inactive)
same,growth,[8]; 10 µM,78.3% (inactive)
same,growth,[8]; 100 µM,2.5% (active)
Nc1cc(-c2cccc(OC(F)(F)F)c2)nc2ccc(N3CCCC3)cc12,growth,[1]; 10 µM unless noted,99.2% (inactive) and 100% (inactive) and 87.9% (inactive)
same,growth,[2]; 10 µM unless noted,16.2% (inactive) and 26.9% (inactive) and 3.22% (active)
same,growth,[3]; 10 µM unless noted,-9.34% (active) and -21.4% (active) and -35.8% (active)
same,growth,[4]; 10 µM unless noted,26.8% (inactive) and 32% (inactive) and 21.7% (inactive)
same,growth,[5],15.4% (inactive) and 14.9% (inactive) and 15.8% (inactive)
same,growth,[6],2.86% (active) and 5.92% (active) and 2.47% (active)
same,growth,[7]; 10 µM unless noted,-31.7% (active) and 2.5% (active) and -33.8% (active)
same,growth,[8]; 10 µM unless noted,10.1% (inactive) and 14.3% (inactive) and 3.24% (active)
CC(C)(O)Cn1cc(-c2ccc3nc(OC4CC4)ccc3c2)c2c(N)ncnc21,growth,[1]; 10 µM unless noted,47.6% (inactive) and 5.84% (active)
same,growth,[2]; 10 µM unless noted,84.7% (inactive) and 66.4% (inactive)
same,growth,[3]; 10 µM unless noted,93.7% (inactive) and 61% (inactive)
same,growth,[4]; 10 µM unless noted,97.4% (inactive) and 63.8% (inactive)
same,growth,[5],69.6% (inactive) and 39.6% (inactive)
same,growth,[6],70.3% (inactive) and 52.4% (inactive)
same,growth,[7]; 10 µM unless noted,99.7% (inactive) and 89.4% (inactive)
same,growth,[8]; 10 µM unless noted,84.1% (inactive) and 56.8% (inactive)
O=C(CN1CCOCC1)N1CCOCC1,growth,[1]; 10 µM unless noted,110% (inactive) and 101% (inactive)
same,growth,[2]; 10 µM unless noted,96.9% (inactive)
same,growth,[3]; 10 µM unless noted,116% (inactive) and 101% (inactive)
same,growth,[4]; 10 µM unless noted,105% (inactive) and 109% (inactive)
same,growth,[5],110% (inactive) and 105% (inactive)
same,growth,[6],104% (inactive) and 107% (inactive)
same,growth,[7]; 10 µM unless noted,104% (inactive) and 105% (inactive)
same,growth,[8]; 10 µM unless noted,110% (inactive) and 106% (inactive)
CN1CCN(C2CCN(C(=O)Nc3cc(Oc4ccc(NC(=O)C5(C(=O)Nc6ccc(F)cc6)CC5)c(F)c4)ccn3)CC2)CC1,growth,[1]; 10 µM unless noted,-66.4% (active) and 83.7% (inactive)
same,growth,[2]; 10 µM unless noted,-68.7% (active) and 98.5% (inactive)
same,growth,[3]; 10 µM unless noted,-93% (active) and 85.8% (inactive)
same,growth,[4]; 10 µM unless noted,-14.2% (active) and 122% (inactive)
same,growth,[5],-42.1% (active) and 76% (inactive)
same,growth,[6],-58.6% (active) and 69.1% (inactive)
same,growth,[7]; 10 µM unless noted,-66.8% (active) and 136% (inactive)
same,growth,[8]; 10 µM unless noted,-46% (active) and 30.4% (inactive)
Cc1cc(O)c(C(C)C)cc1N,growth,[1]; 10 µM unless noted,16.1% (inactive) and 71.8% (inactive)
same,growth,[2]; 10 µM unless noted,109% (inactive) and 98.1% (inactive)
same,growth,[3]; 10 µM unless noted,117% (inactive) and 98.9% (inactive)
same,growth,[4]; 10 µM unless noted,109% (inactive) and 102% (inactive)
same,growth,[5],94.3% (inactive) and 92.7% (inactive)
same,growth,[6],87.2% (inactive) and 104% (inactive)
same,growth,[7]; 10 µM unless noted,105% (inactive) and 94.2% (inactive)
same,growth,[8]; 10 µM unless noted,110% (inactive) and 114% (inactive)
CCOc1ccc2cc(-c3nn(CC4CCNCC4)c4ncnc(N)c34)ccc2c1,growth,[1]; 10 µM unless noted,71% (inactive) and 34.2% (inactive)
same,growth,[2]; 10 µM unless noted,86.1% (inactive) and 36.2% (inactive)
same,growth,[3]; 10 µM unless noted,95.4% (inactive) and 14.9% (inactive)
same,growth,[4]; 10 µM unless noted,91.6% (inactive) and 37.3% (inactive)
same,growth,[5],78.8% (inactive) and 46.2% (inactive)
same,growth,[6],80.4% (inactive) and 16.4% (inactive)
same,growth,[7]; 10 µM unless noted,110% (inactive) and 49.1% (inactive)
same,growth,[8]; 10 µM unless noted,14.5% (inactive) and 11.9% (inactive)
